Columns and labels:
Assay type in all cases: functional
[1] = biological target: Solute carrier family 2, facilitated glucose transporter member 1 (Homo sapiens) (UniProt P11166); test: ST_JUDE_LEISH: Cytotoxicity at 2uM final concentration against transgenic Leishmania Mexicana promastigotes LmGLUT1 that are glucose transport deficient and complemented with the human glucose transporter GLUT1. Activity is measured by DNA content using SYBR green in vitro
[2] = biological target: Hexose transporter 1 (Plasmodium falciparum) (UniProt O97467); test: ST_JUDE_LEISH: Cytotoxicity at 2uM final concentration against transgenic Leishmania Mexicana promastigotes LmPfHT that are glucose transport deficient and complemented with the Plasmodium falciparum hexose transporter. Activity is measured by DNA content using SYBR green in vitro
[3] = biological target: Glucose transporter (Leishmania mexicana) (UniProt O61059); test: ST_JUDE_LEISH: Cytotoxicity at 2uM final concentration against transgenic Leishmania Mexicana promastigotes LmGT2 that are glucose transport deficient and complemented with the L. Mexicana glucose transporter 2. Activity is measured by DNA content using SYBR green in vitro

Chain of Solute carrier family 2, facilitated glucose transporter member 1 (Homo sapiens) (P11166 whole entry): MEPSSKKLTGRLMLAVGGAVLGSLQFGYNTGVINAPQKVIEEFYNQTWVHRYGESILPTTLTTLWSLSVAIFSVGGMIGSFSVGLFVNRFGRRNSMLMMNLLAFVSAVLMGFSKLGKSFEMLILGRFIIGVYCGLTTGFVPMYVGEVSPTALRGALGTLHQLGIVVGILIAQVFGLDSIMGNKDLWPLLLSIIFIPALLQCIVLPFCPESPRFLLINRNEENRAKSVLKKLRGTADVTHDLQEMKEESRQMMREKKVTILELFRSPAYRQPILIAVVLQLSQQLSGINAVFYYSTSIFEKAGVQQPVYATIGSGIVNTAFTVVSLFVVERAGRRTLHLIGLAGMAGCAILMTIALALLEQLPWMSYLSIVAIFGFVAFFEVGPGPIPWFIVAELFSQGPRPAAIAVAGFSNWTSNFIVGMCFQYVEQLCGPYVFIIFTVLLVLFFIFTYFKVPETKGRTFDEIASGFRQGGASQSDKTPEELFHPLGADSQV

SMILES | inhibition [1] | inhibition [2] | inhibition [3]
COc1ccc2ncc(F)c([C@H](O)CN3CCC(NCc4ccc5c(c4)NC(=O)CS5)CC3)c2c1 | -1.54% | -0.25% | -1.73%
COc1cc2c(cc1OC)C(C(=O)Nc1ccc(C(F)(F)F)cc1)C(c1cccs1)N(C)C2=O (configuration not stated) | 2.92% | 3.56% | 1.2%
O=C(Nc1cccc([N+](=O)[O-])c1)N(Cc1ccc(Cl)c(Cl)c1)C1CCNCC1 | 5.08% | 3.21% | 3.8%
COc1cc(NCCCNC(=O)c2ccc(Cl)c(Cl)c2)nc2ccccc12 | 5.42% | 5.69% | 5.08%
Nc1nonc1-c1nc2c(-c3cccc(Cl)c3)nccc2n1CCCNC(=O)Cc1ccc(Cl)cc1 | 0.7% | 0.77% | 0.42%
COc1cc(NC(=O)/C=C/c2ccccc2OC(F)(F)F)cc(OCCN2CCC(O)(c3ccccc3)CC2)c1 | 7.57% | 5.55% | 5.81%
COc1cc(C(=O)NC2CCN(Cc3ccccc3)CC2)ccc1-c1nc2cc(Cl)c(C)cc2[nH]1 | 10.1% | 9.26% | 5.5%
CC1CCC(C(C)C)C(OC(=O)CSc2nnc3c(n2)[nH]c2ccccc23)C1 (configuration not stated) | -1.05% | -0.14% | -0.42%
Cc1ccc(NC(=O)NC2CCN(c3ccnc4cc(Cl)ccc34)C2)cc1 (configuration not stated) | 0.94% | 4.46% | 2.34%
